Rv3671c protease – Rv3671c serine protease inhibitors, primary screen, biochemical, fluorescence polarization, M. tuberculosis H37Rv; P9WHR9; inhibition, % at 5.96 µM; hit rate 0.048% among 320,000; in the data active = inhibition above about 38%;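 note: extracellular domain of Rv3671c used as enzyme; 0% = enzyme with DMSO and 100% = no enzyme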
Target sequence (P9WHR9 whole entry, looked up, the tested form may be a part): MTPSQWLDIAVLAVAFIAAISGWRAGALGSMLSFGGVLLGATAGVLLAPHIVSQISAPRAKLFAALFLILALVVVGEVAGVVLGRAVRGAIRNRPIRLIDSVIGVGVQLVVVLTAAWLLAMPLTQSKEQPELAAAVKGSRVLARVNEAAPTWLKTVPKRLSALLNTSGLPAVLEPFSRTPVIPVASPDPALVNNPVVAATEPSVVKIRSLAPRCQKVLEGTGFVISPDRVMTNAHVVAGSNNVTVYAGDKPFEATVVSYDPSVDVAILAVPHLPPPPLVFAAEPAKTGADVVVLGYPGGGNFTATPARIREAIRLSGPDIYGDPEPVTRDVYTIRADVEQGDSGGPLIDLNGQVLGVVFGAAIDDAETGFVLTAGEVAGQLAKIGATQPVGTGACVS
RecA splice inh – Mtb RecA intein splicing inhibitors, primary screen, biochemical, fluorescence, HTS; Protein RecA (Mycobacterium tuberculosis (strain ATCC 25618 / H37Rv)), P9WHJ3; cell-free RecA intein splicing; inhibition, % (test concentration not listed); hit rate 0.75% among 290,000; in the data active = inhibition above about 30%;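 note: 0% = vehicle wells and 100% = reference inhibitor control wells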
UGM FP inh – M. tuberculosis UGM enzyme inhibitors, primary screen, biochemical, fluorescence polarization, single point; UDP-galactopyranose mutase (Mycobacterium tuberculosis (strain ATCC 25618 / H37Rv)), …; purified UGM, fluorescence polarization probe displacement; inhibition, % at 10 µM; hit rate 0.06% among 320,000; in the data active = inhibition above about 10%, passing the limit was not always enough
GDH-TPI inh – GDH-TPI coupling enzyme inhibitors, primary screen, artefact control for M. tuberculosis FBA inhibitor project, biochemical, absorbance, full deck | GDH-TPI coupled enzyme counterscreen, NADH absorbance | inhibition, % at 4.8 µM | hit rate 1.2% among 360,000 | AID 588335, 2011; in the data active = inhibition above about 30%;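 note: 0% = DMSO wells and 100% = wells lacking the enzyme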
Mtb betalactam – beta-lactam sensitization of Mtb H37Rv, H37Rv | AID 434955, 2010 | hit rate 0.27% among 330,000 | M. tuberculosis H37Rv growth with meropenem, percent inhibition | inhibition, % at 25 µM; call rule not given here;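 note: growth measured after seven days incubation then overnight dye step; 0% = bacteria only wells and 100% = bacteria with antibiotic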
FBA Mtb inh – Mtb FBA enzyme inhibitors, primary screen, biochemical, fluorescence, strain H37Rv. AID 588726, 2011. hit rate 2.3% among 360,000. Fructose-bisphosphate aldolase (Mycobacterium tuberculosis (strain ATCC 25618 / H37Rv)), …. inhibition, % at 1 µM. purified M. tuberculosis FBA, fluorescence read-out; in the data active = inhibition above about 27%;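 note: 0% = vehicle and 100% = reference inhibitor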
Active calls of the source: *; i = inactive; x = no result shown; + = active, no number. The list is not random: actives were taken first. Their share in the collection is about 4%.

SMILES	Rv3671c protease	RecA splice inh	UGM FP inh	GDH-TPI inh	Mtb betalactam	FBA Mtb inh
NS(=O)(=O)c1ccc(CNC(=O)CCCSc2ccccc2)cc1	8	x	-2	-1	-6	0
CN(C)CCNC(=O)c1cccc2ccc(-c3ccc(-c4ccccc4)cc3)nc12	x	x	x	10	x	58*
COc1ccc(-c2cc3ccc(O)cc3oc2=O)cc1OC	-3	i	-2	8	4	119*
COC(=O)c1c(NC(=O)CC2Nc3ccccc3NC2=O)sc(C)c1C (centres undefined)	-5	-5	2	-2	-1	-1
CC1(NC(=S)NCCO)CCS(=O)(=O)C1 (centres undefined)	13	-2	2	-6	-2	4
COc1ccc2sc(-c3ccc(N(C)C)cc3)c(C#CCCO)c2c1	-3	x	0	19	96	+
COc1ccccc1CNC(=O)c1ccccc1N(C)S(C)(=O)=O	-3	-1	1	-2	-6	-3
O=C(O)c1cccc(-n2c(/C=C/c3ccccc3)nc3ccccc3c2=O)c1	-15	2	2	32*	6	1
CC(=O)c1ccc(N2CCN(S(=O)(=O)c3c(C(=O)N4CCCC4)c(C)n(C)c3C)CC2)cc1	2	-1	-2	40*	7	1
O=[N+]([O-])c1ccc(O)c(C=Nc2ccc3nc(-c4ccccc4)[nH]c3c2)c1	5	4	4	21	10	+
O=C(C1CCCCC1)N1C[C@@H](O)[C@H](n2cc(C3CC3)nn2)C[C@@H]1c1ccccc1	x	x	x	1	x	3
C/C(=N\NC(=O)c1ccc(-c2ccccc2)cc1)c1ccco1	-3	14	0	8	82	1
O=C1CSc2ccccc2N1	x	x	x	-5	x	2
COCCNC(=S)N(CCCO)Cc1cc2cc3c(cc2[nH]c1=O)OCO3	x	x	x	4	x	-1
Cc1cc[n+](-c2[nH]c(=O)sc2/C=N/N=C(\[O-])c2ccccc2)cc1	10	4	-2	28	-3	-1
CCN(CC)Cc1c(O)ccc2c(=O)c(-c3ccc(Cl)cc3)coc12	3	-1	1	24	-1	43*
O=c1ccc2ccc(O[C@@H]3O[C@H](CO)[C@@H](O)[C@H](O)[C@H]3O)c(O)c2o1	-3	x	2	26	-2	6
CN(C)c1ccc(C=NN2C(=O)CSC2=S)c(Cl)c1	x	x	x	36*	x	-7
CC1CC(C)CN(CCCNC(=O)c2ccc3c(c2)N(Cc2ccccc2)C(=O)c2ccccc2S3=O)C1 (centres undefined)	-2	0	-2	7	8	0
O=C(Nc1cccc(F)c1)OC(CN1CCCCC1)C(F)(F)F (centres undefined)	-4	1	-2	7	1	2
CCCOc1cccc(C(=O)Nc2ccc(Br)cc2F)c1	-2	-2	-1	12	-1	-2
O=C(NCCc1ccc(F)cc1)c1cccc2c1C(=O)c1ccc(N3CCC(Cc4ccccc4)CC3)cc1S2(=O)=O	-23	x	11*	10	6	-5
CCOc1ccccc1NC(=O)c1oc2ccccc2c1NC(=O)C1CCCO1 (centres undefined)	0	-1	0	1	4	5
CCOC(=O)C1CCN(C(=O)c2cc3c(=O)n4ccccc4nc3n2C)CC1	-3	-209	2	16	-5	133*
COc1ccc(/C=C/C(=O)Nc2ccc(C(N)=O)cc2)cc1OC	-5	1	4	53*	-3	6
CC(=O)Oc1ccc2c(=O)c(/C=N/c3cc(=O)[nH]c(=S)[nH]3)coc2c1	-7	0	-1	54*	2	-3
CCNC(=S)N/N=C/c1ccc(OCc2ccc(C(=O)OC)cc2)cc1	-3	1	4	33*	-5	2
Cc1c(C#N)c(NC(=O)CCl)n(Cc2ccc(F)cc2)c1C	0	56*	2	0	4	0
